This passage reports Potency, activity change, negative = inhibition and activation results from PubChem BioAssay (NCATS).

The target in assay [1] is Rap guanine nucleotide exchange factor 3 (Homo sapiens) (UniProt O95398). Nature of the assay: Confirmatory qHTS for antagonist of cAMP-regulated guanine nucleotide exchange factor 3 (EPAC1) (AID 1645880). Further: nearly all actives have a fitted effect of over 55% in size. Further: potency means the concentration at half of the fitted maximal effect.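 On activity, negative = inhibition: plate controls were DMSO only for no effect and full effect of the ATA control for full effect.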 As to conditions: EPAC1 Rap1B-BODIPY-GDP exchange, fluorescence; activity, negative = inhibition: at 115 µM (top of the series). A digest of the protocol: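 Released BODIPY-GDP fluoresces less than Rap1-bound BODIPY-GDP; the signal is followed at 480/540 nm at 5-min intervals over 30 min, after 5 min at room temperature. Reactions contain 100 nM EPAC1, 250 nM RAP1B-BODIPY-GDP and 50 uM GDP; results are normalized to ATA and DMSO.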
Sequence of Rap guanine nucleotide exchange factor 3 (Homo sapiens) (O95398 whole entry, looked up): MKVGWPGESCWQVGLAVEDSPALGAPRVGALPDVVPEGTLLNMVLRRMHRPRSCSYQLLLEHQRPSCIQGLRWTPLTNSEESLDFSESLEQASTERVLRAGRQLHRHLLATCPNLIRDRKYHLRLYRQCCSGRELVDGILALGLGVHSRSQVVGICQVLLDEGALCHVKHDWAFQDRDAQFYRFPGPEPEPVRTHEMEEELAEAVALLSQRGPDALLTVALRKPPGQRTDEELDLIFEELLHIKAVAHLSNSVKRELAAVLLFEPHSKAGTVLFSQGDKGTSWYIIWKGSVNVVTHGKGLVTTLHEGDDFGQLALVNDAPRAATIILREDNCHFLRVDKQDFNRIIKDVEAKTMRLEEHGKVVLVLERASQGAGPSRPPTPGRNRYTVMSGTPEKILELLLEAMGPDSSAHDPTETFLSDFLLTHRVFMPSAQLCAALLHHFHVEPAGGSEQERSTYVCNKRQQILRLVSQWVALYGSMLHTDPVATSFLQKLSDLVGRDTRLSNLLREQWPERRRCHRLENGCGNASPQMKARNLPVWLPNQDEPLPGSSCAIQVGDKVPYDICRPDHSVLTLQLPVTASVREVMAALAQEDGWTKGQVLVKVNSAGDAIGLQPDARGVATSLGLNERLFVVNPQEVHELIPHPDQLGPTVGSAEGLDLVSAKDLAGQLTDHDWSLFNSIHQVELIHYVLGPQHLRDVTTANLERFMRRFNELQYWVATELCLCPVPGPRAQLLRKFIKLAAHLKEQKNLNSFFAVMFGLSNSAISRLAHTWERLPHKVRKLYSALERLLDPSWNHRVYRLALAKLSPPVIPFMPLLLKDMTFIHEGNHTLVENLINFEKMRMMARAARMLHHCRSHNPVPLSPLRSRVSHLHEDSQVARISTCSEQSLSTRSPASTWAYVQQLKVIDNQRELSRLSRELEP
(In general: Quantitative high-throughput screening tests each substance at several concentrations.)

For assay [2] the target is unchanged. Nature of the assay: Confirmatory qHTS for agonist of cAMP-regulated guanine nucleotide exchange factor 3 (EPAC1) (AID 1645881). Further: nearly all actives have a fitted effect of over 75% in size. Further: potency means the concentration at half of the fitted maximal effect.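 On activation: EPAC1 catalysed release of BODIPY-GDP from Rap1B seen as fluorescence loss; 100% = effect of cAMP agonist control.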
The target is the same in assay [3]. Nature of the assay: Counterscreen qHTS for antagonist of cAMP-regulated guanine nucleotide exchange factor 3 (EPAC1) (AID 1645888). Further: % of control where 0% means no effect. A digest of the protocol:
(§1)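 Rap1B-BODIPY-GDP 250 nM + GDP 50 uM; cpds 7-pt, final 9.74 nM–152 uM (activator mode) or from 7.32 nM upwards (inhibitor mode); RT; FI 480/540 nm at 5 and 30 min, then ± cAMP, reread.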
For orientation: A counterscreen serves to expose hits that act by an unwanted route or on another target.

The target is the same in assay [4]. The assay can be described thus: Counterscreen qHTS for agonist of cAMP-regulated guanine nucleotide exchange factor 3 (EPAC1) (AID 1645889). Further: nearly all actives have a fitted effect of over 40% in size. Further: potency means the concentration at half of the fitted maximal effect. On activation: % of control where 0% means no effect. In a few lines: as §1

The structures appear in SMILES notation. Records with an inconclusive call do not appear. A number with no mark means an inactive call. Calls of active or inactive are those of the source. The call rests on the fitted dose curve; in most records, active means well fitted curve in the direction sought with a large enough effect; inconclusive means small, poorly fitted or top-dose-only effect, or another doubt; inactive means no such curve, though single readings can be large; an effect the other way counts as inactive or inconclusive.

On to `COc1ccc(C(=O)N(Cc2ccccc2)c2cccc(C)c2)cc1`, for which the Potency result in assay [1], in assay [2], in assay [3] and in assay [4] was “inactive” throughout.
As for `CC1CN(c2nc(-c3ccccc3)nc3ccccc23)CC(C)O1` (centres undefined), the Potency result in assay [1] and in assay [2] was “inactive” each time. Besides, in assay [3], the activity change, negative = inhibition was 3.46% [at 30.8 µM]. In addition, in assay [4], the activation is 21.3% [at 30.8 µM].
As for `CCCC[C@@H]1C=C(C(=O)O)[C@H](c2ccc(Cl)c(Cl)c2)N1S(=O)(=O)c1ccc(C)cc1`, the Potency in assay [1] is 84.9 µM (active). The Potency result in assay [2], in assay [3] and in assay [4] was “inactive” each time.
`O=C(/C=C/c1cccc(Cl)c1Cl)OCC(=O)N1CCOCC1`: the Potency result in assay [1], in assay [2], in assay [3] and in assay [4] was “inactive” in each case.
Regarding `CCCCC[C@@H]1C=C(C(=O)O)[C@H](c2ccc(Cl)c(Cl)c2)N1S(=O)(=O)c1ccc(C)cc1`, the Potency in assay [1] was 30.1 µM (active). The Potency entry in assay [2], in assay [3] and in assay [4] was “inactive” throughout.
For `O=C(O)CCCN1C(=O)/C(=C/c2cn(-c3ccccc3)nc2-c2cccs2)SC1=S`, the Potency result in assay [1] and in assay [3] was “inactive” each time. Further, the figures for the Potency in assay [2] and in assay [4] were 112 µM (active) and 15.8 µM (active), respectively.
As for `COC(=O)c1ccc2nc(-c3ccc(F)cc3)c(CC3CCCCC3)n2c1`, the Potency result in assay [1] and in assay [2] was “inactive” each time. Further, the activity change, negative = inhibition in assay [3] was -8.86% [at 30.8 µM]. Moreover, the activation in assay [4] was 6.82% [at 30.8 µM].
As to `Cc1ccc(C2(c3noc(CN(C)Cc4ccccn4)n3)CCCC2)cc1`, the Potency result in assay [1] and in assay [2] was “inactive” throughout. Further, the activity change, negative = inhibition in assay [3] is -21.5% [at 30.8 µM]. In assay [4], the activation is 1.73% [at 30.8 µM].
For `COc1ccc(S(=O)(=O)N2CCCC2)c(Cl)c1Cl`, the Potency result in assay [1] and in assay [2] was “inactive” throughout. Further, in assay [3], the activity change, negative = inhibition is 12.2% [at 30.8 µM]. For the same compound, the activation in assay [4] is 0.265% [at 30.8 µM].
Turning to `CCOc1cc(C)c(S(=O)(=O)N2CCCCC2)cc1C`, the Potency entry in assay [1], in assay [2], in assay [3] and in assay [4] was “inactive” each time.
Take `COC(=O)c1ccc2nc(-c3cccc(Br)c3)c(Cc3ccsc3)n2c1`: the Potency result in assay [1] and in assay [2] was “inactive” each time. For the same compound, in assay [3], the activity change, negative = inhibition is -25% [at 30.8 µM]. Besides, the activation in assay [4] is 17.8% [at 30.8 µM].
For `CC1(C(=O)Nc2ccc3c(c2)OCO3)CCN1Cc1cccc2c1OCO2` (centres undefined), the Potency result in assay [1] and in assay [2] was “inactive” in each case. Further, the activity change, negative = inhibition in assay [3] is -9.44% [at 30.8 µM]. For the same compound, the activation in assay [4] is 19.3% [at 30.8 µM].
Consider `O=C(O)Cc1ccc(NC(=O)C(c2ccccc2)c2ccccc2)cc1`, for which the Potency entry in assay [1] and in assay [2] was “inactive” each time. In assay [3], the activity change, negative = inhibition is -6.7% [at 30.8 µM]. In assay [4], the activation is 5.55% [at 30.8 µM].
Turning to `COc1ccccc1-c1oc2ccccc2c1-c1ccc2c(c1)OCO2`, the Potency result in assay [1], in assay [2] and in assay [4] was “inactive” each time.
Turning to `CC(OC(=O)c1ccccc1Oc1ccccc1)C(=O)NC1CC1` (centres undefined), the Potency result in assay [1], in assay [2], in assay [3] and in assay [4] was “inactive” each time.
As to `COc1ccccc1C1CC(=O)Oc2cc(C)c(Cl)c(C)c21` (centres undefined), the Potency entry in assay [1] and in assay [2] was “inactive” in each case. Further, the activity change, negative = inhibition in assay [3] was 3.69% [at 30.8 µM]. Further, the activation in assay [4] is 15.1% [at 30.8 µM].
Regarding `COCCN(CCOC)Cc1cc(=O)oc2cc(C)cc(C)c12`, the Potency result in assay [1], in assay [2], in assay [3] and in assay [4] was “inactive” throughout.
As for `COc1ccc(NS(=O)(=O)c2ccc(S(=O)(=O)N3CCCC3)cc2)cc1`, the Potency result in assay [1] and in assay [2] was “inactive” in each case. Also, the activity change, negative = inhibition in assay [3] is -8.86% [at 30.8 µM]. The activation in assay [4] is 24.5% [at 30.8 µM].
In the case of `CC(C)CN(C(=O)c1ccco1)c1nc2ccccc2s1`, the Potency result in assay [1], in assay [2], in assay [3] and in assay [4] was “inactive” each time.
Regarding `COC(=O)c1cn(C(=O)c2ccc(C)cc2C)c2ccccc12`, the Potency entry in assay [1], in assay [2], in assay [3] and in assay [4] was “inactive” throughout.
On to `Cc1cccc2c1NC(=O)C2(O)N1CCCC(C)C1` (centres undefined), for which the Potency entry in assay [1], in assay [2], in assay [3] and in assay [4] was “inactive” in each case.
Take `COc1ccc2cc(S(=O)(=O)N3CCCC3)ccc2c1`: the Potency entry in assay [1] and in assay [2] was “inactive” each time. The activity change, negative = inhibition in assay [3] was -17.9% [at 30.8 µM]. The activation in assay [4] is 13.3% [at 30.8 µM].
Consider `Cc1ccc(O)c(C(=O)c2cc(C#N)c(=O)n(-c3nccs3)c2)c1`, for which the Potency result in assay [1] and in assay [3] was “inactive” each time. The figures for the Potency in assay [2] and in assay [4] were 100 µM (active) and 35.5 µM (active), respectively.
For `Cc1cc(C)c(C(=O)c2ccccc2)c(C)c1`, the Potency entry in assay [1], in assay [2], in assay [3] and in assay [4] was “inactive” throughout.
Take `C=CCSc1nc2ccccc2c(=O)n1Cc1ccccc1`: the Potency result in assay [1] and in assay [2] was “inactive” in each case. In addition, the activity change, negative = inhibition in assay [3] was 17.3% [at 30.8 µM]. Also, the activation in assay [4] was 7.4% [at 30.8 µM].
Take `O=C1[C@H]2CCC=C[C@H]2[C@H](c2ccccc2Br)N1Cc1ccccc1`: the Potency result in assay [1], in assay [2], in assay [3] and in assay [4] was “inactive” in each case.
In the case of `CCOC(=O)C1Oc2ccccc2C(c2ccc(F)cc2)=C1C(=O)OC` (centres undefined), the Potency result in assay [1] and in assay [2] was “inactive” in each case. For the same compound, the activity change, negative = inhibition in assay [3] was -24.6% [at 30.8 µM]. Also, the activation in assay [4] was 13.2% [at 30.8 µM].
With `CC(C)c1nc2cc(Cl)ccc2n(Cc2ccccc2)c1=O`, the Potency result in assay [1], in assay [2], in assay [3] and in assay [4] was “inactive” each time.
For the compound `CCCCC1=C(C(=O)OCC)C(C(=O)OCC)Oc2ccccc21` (centres undefined), the Potency entry in assay [1], in assay [2], in assay [3] and in assay [4] was “inactive” each time.
In the case of `C=C1SC(Nc2c(C)cc(C)cc2C)=NC12CCCCC2`, the Potency result in assay [1], in assay [2], in assay [3] and in assay [4] was “inactive” throughout.
